Compounds with a hit are over-represented: about 1.3% of the library has one in this group of screens.
LRH-1 inv ag: NR5A2 inverse agonism in reporter assay; HEK293T StAR-luciferase reporter, LRH-1 transfected, 24 h; AID 602396; inhibition, % at 3.6 µM; actives 0.13% (n = 360,000); O00482;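 active means inhibition above the mean inhibition of all tested compounds plus 3 SD, cut at about 73% in these data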;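 further: 0% = DMSO wells and 100% = reporter-only cells lacking LRH-1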
Target sequence (O00482 whole entry, looked up): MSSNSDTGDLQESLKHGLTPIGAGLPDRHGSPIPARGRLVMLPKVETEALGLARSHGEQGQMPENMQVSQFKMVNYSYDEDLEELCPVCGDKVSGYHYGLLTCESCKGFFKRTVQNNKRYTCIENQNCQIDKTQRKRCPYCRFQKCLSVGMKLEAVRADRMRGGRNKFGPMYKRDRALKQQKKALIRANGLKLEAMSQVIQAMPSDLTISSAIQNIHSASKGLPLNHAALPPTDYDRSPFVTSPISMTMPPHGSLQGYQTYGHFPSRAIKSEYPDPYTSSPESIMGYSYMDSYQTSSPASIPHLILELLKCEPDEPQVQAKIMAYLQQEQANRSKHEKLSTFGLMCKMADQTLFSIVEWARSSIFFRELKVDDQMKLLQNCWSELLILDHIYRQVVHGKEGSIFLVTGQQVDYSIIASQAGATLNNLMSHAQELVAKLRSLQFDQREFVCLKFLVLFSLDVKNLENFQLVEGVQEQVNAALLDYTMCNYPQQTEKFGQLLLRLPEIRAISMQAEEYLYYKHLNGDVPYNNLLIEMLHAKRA
SRC2 inh: inhibits human steroid receptor coactivator 2 | inhibition, % at 9 µM | actives 0.17% (n = 370,000) | HEK293 GAL4-SRC2 luciferase reporter, luminescence | AID 651957 | Q15596;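 active means inhibition above the mean inhibition of all tested compounds plus 3 SD, set per campaign, cut at about 52% in these data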;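 further: 0% = DMSO treated cells and 100% = cells given Gossypol at 36 µM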
SRC1 inh: inhibitors of human steroid receptor coactivator 1 (SRC1); Q15788; HEK293 GAL4-SRC1 luciferase reporter, luminescence; AID 588354; inhibition, % at 3.6 µM; actives 0.12% (n = 360,000);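 active means inhibition above the campaign mean plus 3 SD, with each screening campaign given its own cutoff, cut at about 60% in these data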;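 further: 0% = DMSO treated cells and 100% = gossypol at 36 µM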
SRC3 inh: inhibits human SRC3 coactivator; actives 0.17% (n = 360,000); inhibition, % at 3.6 µM; HEK293 GAL4-SRC3 luciferase reporter, luminescence; Q9Y6Q9;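 active means inhibition above a per-campaign cutoff, the mean of all compounds plus 3 SD, cut at about 60% in these data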;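 further: 0% = DMSO-treated cells and 100% = gossypol-treated cells at 36 µM; higher means less SRC3-driven luciferase light from the GAL4 reporter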
Gli-Sufu block: antagonists of Gli-Sufu signaling; inhibition, % at 5 µM; Sufu-KO-LIGHT fibroblasts, Gli luciferase reporter luminescence; actives 0.74% (n = 340,000); AID 588413;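 active means inhibition above about 55%, limit read from the data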;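 further: 0% = DMSO-treated cells and 100% = wells with medium but no cells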
NR2F2 inh: inhibitors of human COUP-TFII (NR2F2). HEK293T NGFI-A luciferase reporter, luminescence. inhibition, % at 8.6 µM. actives 0.7% (n = 370,000). P24468;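 active means inhibition above a per-plate cutoff, mean inhibition of test wells between control levels plus 3 SD, cut at about 38% in these data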;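 further: cells cotransfected with COUP-TFII expression vector driving the NGFI-A reporter; 0% = median of COUP-TF2 test wells and 100% = reporter-only cells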
VP16 Luc counter: VP16 inhibition counter-screen for COUP-TFII; shares compounds with NR2F2 inh; inhibition, % at 8.5 µM; actives 25% (n = 2,500); HEK293 Gal4-VP16 luciferase reporter, luminescence; AID 687007; in the data active means inhibition above about 13%
COUP-TFII conf: COUP-TFII (NR2F2) inhibition, confirmation assay; HEK293 NGFI-A luciferase reporter, luminescence; shares compounds with NR2F2 inh; inhibition, % at 8.5 µM; actives 45% (n = 2,500);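 active means mean inhibition over three repeats above a set limit taken from the earlier primary screen, cut at about 38% in these data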;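 further: 100% = cells given the luciferase reporter alone without the COUP-TF2 vector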
* hit, by the source's call; · = no result given.

SMILES | LRH-1 inv ag | SRC2 inh | SRC1 inh | SRC3 inh | Gli-Sufu block | NR2F2 inh | VP16 Luc counter | COUP-TFII conf
CCN1/C(=C/c2ccc3cc(C)ccc3[n+]2CC)Sc2cc(C)ccc21 | 57 | -18 | 20 | 36 | 90* | 63* | 9 | 53*
COC(=O)C1CCCCN1C(=O)c1cc(COc2cccc3cnccc23)on1 (stereo unspecified) | 25 | 25 | 26 | 28 | · | 61* | 0 | 59*
CC(=O)N[C@@H](C)CCc1ccc(Oc2ccc(OC(C)C)nc2)cc1 | · | · | · | · | · | 39* | -32 | 1
O=C(N[C@H](Cc1ccccc1)C(=O)NCCCc1ccccc1)[C@H]1O[C@@H](n2ccc(=O)[nH]c2=O)[C@H](O)[C@@H]1O | · | 12 | · | · | · | 3 | · | ·
CC(C)C(=O)N1CCN(c2ccc(NC(=O)COc3ccccc3[N+](=O)[O-])cc2)CC1 | 2 | 25 | 23 | 49 | 30 | 50* | -2 | 28
CCNC(=O)N(C)[C@H]1C[C@H]2c3[nH]c4cccc(-c5cccc(F)c5)c4c3CCN2C(=O)[C@H]1[C@H](C)O | · | -1 | · | · | · | -8 | · | ·
Cc1ccc(NC(=O)CNc2cccc(S(=O)(=O)N3CCOCC3)c2)cc1F | -2 | -6 | -3 | 11 | -3 | 13 | · | ·
Cn1c(NC2=NC3(CCCC3)C3=C(CCCC3=O)N2)nc2ccccc21 | · | · | · | · | · | -8 | · | ·
O=C(Nc1cccc(Cl)c1)OC1CCC12CCC(c1ccccc1)CC2 (stereo unspecified) | · | -4 | · | · | · | -6 | · | ·
O=C(c1cc(COc2ccc(F)cc2Cl)on1)N1CCCCCC1 | -90 | -35 | -74 | -63 | -66 | -34 | · | ·
COCCn1c(C)cc(C(=O)COC(=O)c2cccc(O)c2)c1C | -19 | 52 | 54 | 60 | 43 | 72* | 64* | 87*
O=C(Nc1ccn(Cc2ccccc2F)n1)c1ccc(COc2ccc(Br)cc2)cc1 | 33 | 21 | 11 | 21 | -20 | 73* | -11 | 47*
CCOC(=O)N1CCN(C(=O)C[C@H]2C[C@@]3(C(=O)OC)C(=C[C@H](C(C)(C)C)O[C@@H]3C)N(Cc3cccc4ccccc34)C2=O)CC1 | · | 8 | · | · | · | 20 | · | ·
CCCCCCCC[n+]1cccc(C(=O)N(CC)CC)c1 | -8 | 3 | 1 | 15 | -1 | 8 | · | ·
COc1ccc(S[C@]2(C(=O)N(C)C)CC(=O)N(C(=O)C3CC3)[C@@H]2c2ccc(OC)cc2)cc1 | · | -14 | · | · | · | -6 | · | ·
Cc1ccc(C2CCC3(CCC(=O)N3CCOC(=O)Nc3ccc(Br)cc3)CC2)cc1 (stereo unspecified) | · | 6 | · | · | · | 3 | · | ·
O=C(CN1C(=O)c2ccccc2S1(=O)=O)c1ccc(Cl)cc1Cl | 59 | 87* | 55 | 62* | 90* | 91* | 70* | 90*
CCCCCCCCCCn1c2c(c(=N)c3c1CCC3)CCC2 | 96* | 27 | 70* | 79* | 92* | 81* | 21* | 79*
O=C(CCN1C(=O)c2ccccc2S1(=O)=O)Nc1ccc2c(c1)OCCO2 | -12 | -23 | 5 | 17 | -2 | 12 | · | ·
C/C(=N\NC(N)=S)C1C2C3CC4C5CC(C42)C1C53 (stereo unspecified) | 29 | 31 | 21 | 39 | 37 | 57* | 11 | 43*
COC(=O)c1ccc(COc2cccc3c2CCN(Cc2cccc(C)c2)C3=O)o1 | -9 | -1 | -2 | 8 | 28 | 38* | -4 | -1
O=C(CN1C(=O)/C(=C\C=C\c2ccccc2)SC1=S)Nc1ccc(F)cc1 | 17 | -4 | -3 | 10 | -17 | -3 | · | ·
Cc1onc(-c2ccccc2)c1C(=O)N1CCN(c2ccccc2)CC1 | 9 | 12 | 3 | 12 | 2 | -6 | · | ·
C[n+]1ccc(/C=C/c2ccccc2O)c2ccccc21 | 8 | 23 | 5 | 22 | 2 | -18 | · | ·
COc1ccc(-c2csc3ncnc(Nc4ccc(O)cc4)c23)cc1 | -7 | 10 | -4 | 13 | -1 | -20 | · | ·
SMILES | LRH-1 inv ag | SRC2 inh | SRC1 inh | SRC3 inh | Gli-Sufu block | NR2F2 inh | VP16 Luc counter | COUP-TFII conf
CC(C)CNC(=O)OCc1cn(Cc2ccccc2)nn1 | · | -2 | · | · | · | 0 | · | ·
Cc1ccc2c(c1)N(C)/C(=C/c1cccc[n+]1C)S2 | 44 | -12 | 26 | 30 | 82* | 57* | 0 | 42*
COc1ccc2cc3c(N)nn(C(=O)c4ccccc4[N+](=O)[O-])c3nc2c1 | 50 | 37 | 49 | 57 | -24 | 43* | 15* | 31
CC1(C)CC2CC(C)(CN2S(=O)(=O)c2ccc(C(=O)Nc3cccc(S(=O)(=O)N4CCOCC4)c3)cc2)C1 (stereo unspecified) | 44 | 20 | 7 | 24 | 27 | 68* | 1 | 63*
COc1ccccc1Cc1c(C2CCCCC2)nc2c(C)cc(Br)cn12 | · | 18 | · | · | · | -8 | · | ·
O=C(c1ccc(S(=O)(=O)c2cccc(Cl)c2)c([N+](=O)[O-])c1)N1CCN(c2ccccn2)CC1 | 2 | 28 | -1 | 19 | 18 | 45* | 21* | 9
Cc1cc2nc(C3CCCN(C(=S)Nc4ccccc4)C3)[nH]c2cc1C (stereo unspecified) | 10 | 21 | 8 | 8 | 0 | 49* | -8 | 9
O=C(NCC1CCN(C(=O)C(=O)c2cccs2)CC1)c1ccc2c(c1)OCO2 | · | -3 | · | · | · | -14 | · | ·
O=C(COc1ccc2ccccc2c1Br)Nc1ccncc1 | -19 | -18 | -86 | -29 | -2 | 51* | -79 | -2
C=CCN1C(=O)[C@H](CC(=O)N2CCN(C(=O)C3CC3)CC2)[C@@]2(C(=O)OCC)CCCC=C12 | · | -8 | · | · | · | -20 | · | ·
CCCCC(=O)N(C)c1c(C)nc2ccc(C(=O)NCCOc3ccc(OC)cc3)cn12 | 7 | -16 | 16 | 0 | · | -5 | · | ·
CCCc1cn(-c2ccc3c(c2)[C@]2(CC(=O)N(C)C2c2ccccc2)C(=O)N3CC(C)C)nn1 (stereo partly specified) | · | 9 | · | · | · | 0 | · | ·
CCC1CSC(Nc2ccc(C(=O)/C=C/c3ccc(Br)cc3)cc2)=N1 (stereo unspecified) | -26 | -2 | -16 | 6 | 37 | 9 | · | ·

Screening data deposited in PubChem by several laboratories.
